# In paper PMC11006913:
# Numbering of substitutions follows the chain as printed.
# Key:
# Experiment in all cases: PBM; 200 nM protein, PBS
# Settings in all cases: dsDNA, one strand shown
# HOXB9 [1] = molecular target: HOXB9 (Homo sapiens, UniProt P17482 171-250, T197M)
# HOXA4 [2] = molecular target: HOXA4 (Homo sapiens, UniProt Q00056 201-287, W262R)
# HOXC9 [3] = molecular target: HOXC9 (Homo sapiens, UniProt P31274 178-260, K195R)
# HOXA4 [4] = molecular target: HOXA4 (Homo sapiens, UniProt Q00056 201-287, R217L)
# HOXA4 (Homo sapiens, UniProt Q00056 201-287, R217L), sequence (Q00056 201-287 R217L): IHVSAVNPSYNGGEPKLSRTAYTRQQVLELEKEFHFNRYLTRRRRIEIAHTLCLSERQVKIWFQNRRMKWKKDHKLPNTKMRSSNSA
# HOXB9 [5] = molecular target: HOXB9 (Homo sapiens, UniProt P17482 171-250)
# HOXB9 (Homo sapiens, UniProt P17482 171-250), sequence (P17482 171-250): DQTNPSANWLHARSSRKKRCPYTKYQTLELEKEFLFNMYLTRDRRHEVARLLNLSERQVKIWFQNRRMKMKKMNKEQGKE
# HOXC9 [6] = molecular target: HOXC9 (Homo sapiens, UniProt P31274 178-260)
# HOXC9 (Homo sapiens, UniProt P31274 178-260), sequence (P31274 178-260): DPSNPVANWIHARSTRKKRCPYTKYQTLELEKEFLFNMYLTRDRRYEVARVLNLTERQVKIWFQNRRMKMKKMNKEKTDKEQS
# HOXC9 [7] = molecular target: HOXC9 (Homo sapiens, UniProt P31274 178-260, R193K)
# HOXC9 (Homo sapiens, UniProt P31274 178-260, R193K), sequence (P31274 178-260 R193K): as the sequence (P31274 178-260) above, with R16K counted along it
# HOXA4 [8] = molecular target: HOXA4 (Homo sapiens, UniProt Q00056 201-287)
# HOXA4 (Homo sapiens, UniProt Q00056 201-287), sequence (Q00056 201-287): as the sequence (Q00056 201-287 R217L) above, with L17R counted along it
# HOXB9 [9] = molecular target: HOXB9 (Homo sapiens, UniProt P17482 171-250, R186Q)
# HOXB9 (Homo sapiens, UniProt P17482 171-250, R186Q), sequence (P17482 171-250 R186Q): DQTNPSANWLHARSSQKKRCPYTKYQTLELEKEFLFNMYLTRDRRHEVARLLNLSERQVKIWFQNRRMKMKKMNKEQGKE
# HOXC9 [10] = molecular target: HOXC9 (Homo sapiens, UniProt P31274 178-260, R222W)
# HOXC9 (Homo sapiens, UniProt P31274 178-260, R222W), sequence (P31274 178-260 R222W): as the sequence (P31274 178-260) above, with R45W counted along it
# HOXA4 [11] = molecular target: HOXA4 (Homo sapiens, UniProt Q00056 201-287, W262F)
# HOXA4 (Homo sapiens, UniProt Q00056 201-287, W262F), sequence (Q00056 201-287 W262F): as the sequence (Q00056 201-287 R217L) above, with L17R, W62F counted along it
# VENTX [12] = molecular target: T1, VENTX (Homo sapiens, UniProt O95231 78-163, R121Q)
# T1 sequence: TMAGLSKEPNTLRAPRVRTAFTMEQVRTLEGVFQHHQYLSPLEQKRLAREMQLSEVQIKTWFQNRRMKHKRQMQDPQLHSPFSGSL
# VENTX [13] = molecular target: T2, VENTX (Homo sapiens, UniProt O95231 78-163)
# T2 sequence: T1 sequence with Q44R
# VENTX [14] = molecular target: T3, VENTX (Homo sapiens, UniProt O95231 78-163, Y115F)
# T3 sequence: T1 sequence with Y38F, Q44R
# CRX = CRX (Homo sapiens, UniProt O43186 26-111, R41L)
# CRX, sequence (O43186 26-111 R41L): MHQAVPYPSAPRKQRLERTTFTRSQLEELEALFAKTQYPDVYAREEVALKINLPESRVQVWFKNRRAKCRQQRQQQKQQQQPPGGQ
# HOXC10 [15] = molecular target: HOXC10 (Homo sapiens, UniProt Q9NYD6 254-340)
# HOXC10 (Homo sapiens, UniProt Q9NYD6 254-340), sequence (Q9NYD6 254-340): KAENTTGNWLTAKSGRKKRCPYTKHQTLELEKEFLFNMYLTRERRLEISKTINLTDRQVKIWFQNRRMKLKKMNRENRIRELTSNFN
# ALX4 = ALX4 (Homo sapiens, UniProt Q9H161 200-286, Q225E)
# ALX4, sequence (Q9H161 200-286 Q225E): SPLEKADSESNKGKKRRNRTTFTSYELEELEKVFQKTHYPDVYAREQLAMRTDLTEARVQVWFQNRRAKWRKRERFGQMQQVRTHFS
# HOXD13 [16] = molecular target: HOXD13 (Homo sapiens, UniProt P35453 263-343, T313R)
# HOXD13 (Homo sapiens, UniProt P35453 263-343, T313R), sequence (P35453 263-343 T313R): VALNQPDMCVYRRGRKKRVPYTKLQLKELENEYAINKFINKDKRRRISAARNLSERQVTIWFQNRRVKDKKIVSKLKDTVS
# HOXD13 [17] = molecular target: HOXD13 (Homo sapiens, UniProt P35453 263-343)
# HOXD13 (Homo sapiens, UniProt P35453 263-343), sequence (P35453 263-343): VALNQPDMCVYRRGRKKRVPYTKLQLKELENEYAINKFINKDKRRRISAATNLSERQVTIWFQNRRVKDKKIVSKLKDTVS
# HOXC10 [18] = molecular target: HOXC10 (Homo sapiens, UniProt Q9NYD6 254-340, K271E)
# HOXC10 (Homo sapiens, UniProt Q9NYD6 254-340, K271E), sequence (Q9NYD6 254-340 K271E): as the sequence (Q9NYD6 254-340) above, with K18E counted along it
# HOXD13 [19] = molecular target: HOXD13 (Homo sapiens, UniProt P35453 263-343, T313A)
# HOXD13 (Homo sapiens, UniProt P35453 263-343, T313A), sequence (P35453 263-343 T313A): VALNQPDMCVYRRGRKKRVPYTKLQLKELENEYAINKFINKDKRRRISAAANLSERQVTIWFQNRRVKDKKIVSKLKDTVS
# HOXA7 [20] = molecular target: HOXA7 (Homo sapiens, UniProt P31268 116-202)
# HOXA7 (Homo sapiens, UniProt P31268 116-202), sequence (P31268 116-202): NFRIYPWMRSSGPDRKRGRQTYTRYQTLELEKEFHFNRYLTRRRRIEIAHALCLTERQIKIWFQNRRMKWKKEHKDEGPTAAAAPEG
# HOXB6 [21] = molecular target: HOXB6 (Homo sapiens, UniProt P17509 132-218, K202E)
# HOXB6 (Homo sapiens, UniProt P17509 132-218, K202E), sequence (P17509 132-218 K202E): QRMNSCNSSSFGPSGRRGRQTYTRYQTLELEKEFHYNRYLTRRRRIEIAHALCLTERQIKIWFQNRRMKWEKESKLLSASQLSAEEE
# NKX2-6 = molecular target: T4, NKX2-6 (Homo sapiens, UniProt A6NCS4 118-204)
# T4 sequence: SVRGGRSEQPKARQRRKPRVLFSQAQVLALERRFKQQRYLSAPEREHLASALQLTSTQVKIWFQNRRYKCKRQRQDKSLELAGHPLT
# HOXA7 [22] = molecular target: HOXA7 (Homo sapiens, UniProt P31268 116-202, W177C)
# HOXA7 (Homo sapiens, UniProt P31268 116-202, W177C), sequence (P31268 116-202 W177C): as the sequence (P31268 116-202) above, with W62C counted along it
# HOXB6 [23] = molecular target: HOXB6 (Homo sapiens, UniProt P17509 132-218)
# HOXB6 (Homo sapiens, UniProt P17509 132-218), sequence (P17509 132-218): as the sequence (P17509 132-218 K202E) above, with E71K counted along it
# PRRX1 [24] = molecular target: PRRX1 (Homo sapiens, UniProt P54821 80-166, F113S)
# PRRX1 (Homo sapiens, UniProt P54821 80-166, F113S), sequence (P54821 80-166 F113S): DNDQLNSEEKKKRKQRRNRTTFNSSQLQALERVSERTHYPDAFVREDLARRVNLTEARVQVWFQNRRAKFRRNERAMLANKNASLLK
# PRRX1 [25] = molecular target: PRRX1 (Homo sapiens, UniProt P54821 80-166)
# PRRX1 (Homo sapiens, UniProt P54821 80-166), sequence (P54821 80-166): as the sequence (P54821 80-166 F113S) above, with S34F counted along it
# HOXC9 (Homo sapiens, UniProt P31274 178-260, K195R), sequence (P31274 178-260 K195R): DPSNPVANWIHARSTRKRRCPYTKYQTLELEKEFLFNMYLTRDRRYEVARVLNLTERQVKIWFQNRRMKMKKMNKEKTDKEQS
# HOXB9 (Homo sapiens, UniProt P17482 171-250, T197M), sequence (P17482 171-250 T197M): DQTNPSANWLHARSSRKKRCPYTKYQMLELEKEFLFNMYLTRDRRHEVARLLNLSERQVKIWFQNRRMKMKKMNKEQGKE
# HOXA4 (Homo sapiens, UniProt Q00056 201-287, W262R), sequence (Q00056 201-287 W262R): as the sequence (Q00056 201-287 R217L) above, with L17R, W62R counted along it
sequence,measurement,setting,value
CCCGGTTC,binding signal,HOXB9 [1],"8.56 upbm affinity estimate (log intensity, higher = more binding, comparable within an allelic series)"
same,binding signal,HOXA4 [2],"9.88 upbm affinity estimate (log intensity, higher = more binding, comparable within an allelic series)"
same,binding signal,HOXC9 [3],"9.5 upbm affinity estimate (log intensity, higher = more binding, comparable within an allelic series)"
same,binding signal,HOXA4 [4],"9.82 upbm affinity estimate (log intensity, higher = more binding, comparable within an allelic series)"
same,binding signal,HOXB9 [5],"8.35 upbm affinity estimate (log intensity, higher = more binding, comparable within an allelic series)"
same,binding signal,HOXC9 [6],"9.62 upbm affinity estimate (log intensity, higher = more binding, comparable within an allelic series)"
same,binding signal,HOXC9 [7],"9.59 upbm affinity estimate (log intensity, higher = more binding, comparable within an allelic series)"
same,binding signal,HOXA4 [8],"9.74 upbm affinity estimate (log intensity, higher = more binding, comparable within an allelic series)"
same,binding signal,HOXB9 [9],"8.47 upbm affinity estimate (log intensity, higher = more binding, comparable within an allelic series)"
same,binding signal,HOXC9 [10],"9.68 upbm affinity estimate (log intensity, higher = more binding, comparable within an allelic series)"
same,binding signal,HOXA4 [11],"9.9 upbm affinity estimate (log intensity, higher = more binding, comparable within an allelic series)"
CCGATTAG,binding signal,VENTX [12],"11.6 upbm affinity estimate (log intensity, higher = more binding, comparable within an allelic series)"
same,binding signal,VENTX [13],"12.9 upbm affinity estimate (log intensity, higher = more binding, comparable within an allelic series)"
same,binding signal,VENTX [14],"11.6 upbm affinity estimate (log intensity, higher = more binding, comparable within an allelic series)"
same,binding signal,CRX,"11.4 upbm affinity estimate (log intensity, higher = more binding, comparable within an allelic series)"
CAATAAAA,binding signal,HOXB9 [1],"10.1 upbm affinity estimate (log intensity, higher = more binding, comparable within an allelic series)"
same,binding signal,HOXC9 [3],"13.2 upbm affinity estimate (log intensity, higher = more binding, comparable within an allelic series)"
same,binding signal,HOXC10 [15],"12.9 upbm affinity estimate (log intensity, higher = more binding, comparable within an allelic series)"
same,binding signal,ALX4,"11.2 upbm affinity estimate (log intensity, higher = more binding, comparable within an allelic series)"
same,binding signal,HOXB9 [5],"12.7 upbm affinity estimate (log intensity, higher = more binding, comparable within an allelic series)"
same,binding signal,HOXC9 [6],"13.2 upbm affinity estimate (log intensity, higher = more binding, comparable within an allelic series)"
same,binding signal,HOXD13 [16],"11.2 upbm affinity estimate (log intensity, higher = more binding, comparable within an allelic series)"
same,binding signal,HOXC9 [7],"13.2 upbm affinity estimate (log intensity, higher = more binding, comparable within an allelic series)"
same,binding signal,HOXD13 [17],"12.5 upbm affinity estimate (log intensity, higher = more binding, comparable within an allelic series)"
same,binding signal,HOXC10 [18],"12.5 upbm affinity estimate (log intensity, higher = more binding, comparable within an allelic series)"
same,binding signal,HOXD13 [19],"12.3 upbm affinity estimate (log intensity, higher = more binding, comparable within an allelic series)"
same,binding signal,HOXB9 [9],"12.4 upbm affinity estimate (log intensity, higher = more binding, comparable within an allelic series)"
same,binding signal,HOXC9 [10],"11.7 upbm affinity estimate (log intensity, higher = more binding, comparable within an allelic series)"
CCTAATCG,binding signal,VENTX [12],"11.4 upbm affinity estimate (log intensity, higher = more binding, comparable within an allelic series)"
same,binding signal,VENTX [13],"12.5 upbm affinity estimate (log intensity, higher = more binding, comparable within an allelic series)"
same,binding signal,VENTX [14],"11.3 upbm affinity estimate (log intensity, higher = more binding, comparable within an allelic series)"
same,binding signal,CRX,"10.8 upbm affinity estimate (log intensity, higher = more binding, comparable within an allelic series)"
CCCGATTA,binding signal,VENTX [12],"10.4 upbm affinity estimate (log intensity, higher = more binding, comparable within an allelic series)"
same,binding signal,VENTX [14],"10.6 upbm affinity estimate (log intensity, higher = more binding, comparable within an allelic series)"
GCTATTAA,binding signal,HOXB9 [1],"10 upbm affinity estimate (log intensity, higher = more binding, comparable within an allelic series)"
same,binding signal,HOXC9 [3],"12.7 upbm affinity estimate (log intensity, higher = more binding, comparable within an allelic series)"
same,binding signal,HOXA7 [20],"11.4 upbm affinity estimate (log intensity, higher = more binding, comparable within an allelic series)"
same,binding signal,HOXB6 [21],"9.98 upbm affinity estimate (log intensity, higher = more binding, comparable within an allelic series)"
same,binding signal,HOXB9 [5],"12 upbm affinity estimate (log intensity, higher = more binding, comparable within an allelic series)"
same,binding signal,HOXC9 [6],"12.8 upbm affinity estimate (log intensity, higher = more binding, comparable within an allelic series)"
same,binding signal,HOXD13 [16],"10.7 upbm affinity estimate (log intensity, higher = more binding, comparable within an allelic series)"
same,binding signal,NKX2-6,"11.8 upbm affinity estimate (log intensity, higher = more binding, comparable within an allelic series)"
same,binding signal,HOXC9 [7],"12.7 upbm affinity estimate (log intensity, higher = more binding, comparable within an allelic series)"
same,binding signal,HOXD13 [17],"11.8 upbm affinity estimate (log intensity, higher = more binding, comparable within an allelic series)"
same,binding signal,HOXC10 [18],"11.8 upbm affinity estimate (log intensity, higher = more binding, comparable within an allelic series)"
same,binding signal,HOXD13 [19],"11.5 upbm affinity estimate (log intensity, higher = more binding, comparable within an allelic series)"
same,binding signal,HOXB9 [9],"11.8 upbm affinity estimate (log intensity, higher = more binding, comparable within an allelic series)"
same,binding signal,HOXC9 [10],"10.9 upbm affinity estimate (log intensity, higher = more binding, comparable within an allelic series)"
same,binding signal,HOXA7 [22],"8.84 upbm affinity estimate (log intensity, higher = more binding, comparable within an allelic series)"
same,binding signal,HOXB6 [23],"11.8 upbm affinity estimate (log intensity, higher = more binding, comparable within an allelic series)"
CCGATTAC,binding signal,VENTX [12],"10.3 upbm affinity estimate (log intensity, higher = more binding, comparable within an allelic series)"
same,binding signal,PRRX1 [24],"9.76 upbm affinity estimate (log intensity, higher = more binding, comparable within an allelic series)"
same,binding signal,VENTX [14],"10.4 upbm affinity estimate (log intensity, higher = more binding, comparable within an allelic series)"
same,binding signal,PRRX1 [25],"11.8 upbm affinity estimate (log intensity, higher = more binding, comparable within an allelic series)"
GTAATAAA,binding signal,HOXB9 [1],"10.1 upbm affinity estimate (log intensity, higher = more binding, comparable within an allelic series)"
same,binding signal,HOXC9 [3],"13.2 upbm affinity estimate (log intensity, higher = more binding, comparable within an allelic series)"
same,binding signal,HOXA7 [20],"11.4 upbm affinity estimate (log intensity, higher = more binding, comparable within an allelic series)"
same,binding signal,HOXC10 [15],"13 upbm affinity estimate (log intensity, higher = more binding, comparable within an allelic series)"
same,binding signal,HOXB6 [21],"9.9 upbm affinity estimate (log intensity, higher = more binding, comparable within an allelic series)"
same,binding signal,HOXB9 [5],"12.6 upbm affinity estimate (log intensity, higher = more binding, comparable within an allelic series)"
same,binding signal,HOXC9 [6],"13.3 upbm affinity estimate (log intensity, higher = more binding, comparable within an allelic series)"
same,binding signal,HOXD13 [16],"11 upbm affinity estimate (log intensity, higher = more binding, comparable within an allelic series)"
same,binding signal,HOXC9 [7],"13.2 upbm affinity estimate (log intensity, higher = more binding, comparable within an allelic series)"
same,binding signal,HOXD13 [17],"12.1 upbm affinity estimate (log intensity, higher = more binding, comparable within an allelic series)"
same,binding signal,HOXC10 [18],"12.6 upbm affinity estimate (log intensity, higher = more binding, comparable within an allelic series)"
same,binding signal,HOXD13 [19],"11.9 upbm affinity estimate (log intensity, higher = more binding, comparable within an allelic series)"
same,binding signal,HOXB9 [9],"12.3 upbm affinity estimate (log intensity, higher = more binding, comparable within an allelic series)"
same,binding signal,HOXC9 [10],"11.4 upbm affinity estimate (log intensity, higher = more binding, comparable within an allelic series)"
same,binding signal,HOXA7 [22],"8.79 upbm affinity estimate (log intensity, higher = more binding, comparable within an allelic series)"
same,binding signal,HOXB6 [23],"11.8 upbm affinity estimate (log intensity, higher = more binding, comparable within an allelic series)"
